Laboratory results: PubChem BioAssay AID1259418 (Broad Institute, 2018)
In all, about 3,400 compounds went through this assay and about 840 (25%) were called active. Not shown: some 11% with an inconclusive outcome. The list is a sample of the results. Measured potencies and affinities stand elsewhere. Unmarked numbers belong to inactive results.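 Rule for the calls: active = fitted half-maximal concentration of signal decrease at or below twice the sample's top tested concentration; inconclusive = flat curve between -70 and -30 percent, or poor fit; inactive = flat within 30 percent, signal rise, or potency above limit.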

assay: inhibitors of Toxoplasma growth in IFN-γ-primed HeLa – cell-based, ME49Luc, luciferase, 72 h, dose response (AID 1259418); conditions: T. gondii ME49Luc in IFN-y HeLa, active compounds read low, -100% = high-dose IFN-γ control wells; at 19.5 µM unless noted

**Q.** With `O=C(CC1Nc2c3ccccc3nc(=S)n2C1=O)NCCC1=CCCCC1` (centres undefined) as the compound, how does the max activity read?
**A.** 25.3% [at 0.68 µM]

**Q.** With `O=C(CC1N=C2c3ccccc3N=C(SCc3ccccc3F)N2C1=O)NCc1ccco1` (centres undefined) as the compound, how does the max activity read?
**A.** -17.8%

**Q.** For `CC(C)(C)c1ccc(CSC2=Nc3ccccc3C3=NC(CCC(=O)NCc4ccco4)C(=O)N23)cc1` (centres undefined), which max activity is on record?
**A.** 15.7% [at 0.16 µM]

**Q.** For `Cc1ccc(CSC2=Nc3ccccc3C3=NC(CCC(=O)NCc4ccco4)C(=O)N23)cc1` (centres undefined), which max activity is on record?
**A.** 39.1%

**Q.** For `Cc1ccc(CSC2=Nc3ccccc3C3=NC(CC(=O)NCc4ccco4)C(=O)N23)cc1` (centres undefined), which max activity is on record?
**A.** 10.3% [at 0.35 µM]

**Q.** For `Cc1nc(OCC(=O)Nc2cccc(Cl)c2)c2ccccc2n1`, which max activity is on record?
**A.** -6.84% [at 0.35 µM]

**Q.** Which max activity does the source give for `Cc1ccc(C)c(-c2coc(-c3ccc(NC(=O)C(C)(C)C)cc3)n2)c1` here?
**A.** 13.3% [at 0.16 µM]

**Q.** Which max activity does the source give for `COCCN1CCN(S(=O)(=O)c2ccccc2)Cc2cccnc21` here?
**A.** 18.1%

**Q.** For `CCOC(=O)c1ccccc1NC(=O)COc1nc(C)nc2ccccc12`, which max activity is on record?
**A.** 26.7% [at 10 µM]

**Q.** Which max activity does the source give for `CCc1cccc(C)c1NC(=O)COc1nc(C)nc2ccccc12` here?
**A.** 13.2% [at 0.68 µM]

**Q.** With `Cc1nc(OCC(=O)Nc2cccc(Br)c2)c2ccccc2n1` as the compound, how does the max activity read?
**A.** 18% [at 0.35 µM]

**Q.** Which max activity does the source give for `Cc1cc(C)c(NC(=O)COc2nc(C)nc3ccccc23)c(C)c1` here?
**A.** -16.7% [at 0.68 µM]

**Q.** With `COC(=O)c1ccc(Cl)cc1NC(=O)COc1nc(C)nc2ccccc12` as the compound, how does the max activity read?
**A.** 29% [at 0.16 µM]

**Q.** With `COc1ccc(C)cc1NC(=O)COc1nc(C)nc2ccccc12` as the compound, how does the max activity read?
**A.** 17.5% [at 0.68 µM]

**Q.** For `Cc1cc(C)cc(NC(=O)COc2nc(C)nc3ccccc23)c1`, which max activity is on record?
**A.** -16.7% [at 5 µM]

**Q.** Which max activity does the source give for `COc1ccc(OC)c(NC(=O)COc2nc(C)nc3ccccc23)c1` here?
**A.** 27.6% [at 2.6 µM]

**Q.** Which max activity does the source give for `CCOc1cccc(CC(=O)N2CCC3(CC2)Nc2cc(F)ccc2-n2cccc23)c1OCC` here?
**A.** 11.6% [at 0.35 µM]

**Q.** Which max activity does the source give for `O=C(NCCc1csc(-c2ccccc2)n1)[C@H]1CSCN1C(=O)Cc1ccc(F)cc1` here?
**A.** 10.7% [at 10 µM]

**Q.** For `Cc1ccc(C)c(-c2coc(-c3ccc(NC(=O)NCc4ccc(F)cc4)cc3)n2)c1`, which max activity is on record?
**A.** -8.97% [at 1.35 µM]

**Q.** Which max activity does the source give for `CCOc1ccc(C(=O)N2CCC3(CC2)Nc2ccc(C)c(C)c2-n2cccc23)cc1` here?
**A.** -13.2%

**Q.** Which max activity does the source give for `Cc1cccc(C(=O)Nc2c(C(=O)NCc3ccccn3)[nH]c3ccccc23)c1` here?
**A.** 17.8% [at 2.6 µM]

**Q.** Which max activity does the source give for `CN(C)CCN1CCC2(CCCN(C(=O)C3CCOC3)C2)C1=O` (centres undefined) here?
**A.** 39.4%

**Q.** For `Cc1cccc(-c2nc(Cn3nnc(-c4nc(-c5ccccc5C)no4)c3C)c(C)o2)c1`, which max activity is on record?
**A.** 5.08% [at 0.35 µM]

**Q.** Which max activity does the source give for `O=C(Nc1ccc(-c2nc(-c3cccc(Br)c3)co2)cc1)c1ccco1` here?
**A.** 21.7%

**Q.** For `O=C(NCCc1csc(-c2ccccc2)n1)[C@H]1CCCN1C(=O)COc1ccccc1`, which max activity is on record?
**A.** -18.8%

**Q.** With `Cc1nc(OCC(=O)Nc2ccc(F)cc2F)c2ccccc2n1` as the compound, how does the max activity read?
**A.** -20.9% [at 1.35 µM]

**Q.** For `Cc1nc(OCC(=O)Nc2ccccc2)c2ccccc2n1`, which max activity is on record?
**A.** 12.4% [at 0.16 µM]

**Q.** For `COc1ccc(NC(=O)COc2nc(C)nc3ccccc23)cc1`, which max activity is on record?
**A.** 19.3% [at 0.68 µM]

**Q.** With `Cc1nc(OCC(=O)Nc2ccc(Cl)cc2F)c2ccccc2n1` as the compound, how does the max activity read?
**A.** -13% [at 0.16 µM]

**Q.** For `Cc1nc(OCC(=O)Nc2ccc(F)cc2)c2ccccc2n1`, which max activity is on record?
**A.** 17.7% [at 10 µM]

**Q.** Which max activity does the source give for `COc1cc(NC(=O)COc2nc(C)nc3ccccc23)cc(OC)c1` here?
**A.** -12.3% [at 0.35 µM]

**Q.** For `CCc1nc(OCC(=O)NCc2ccc3c(c2)OCO3)c2ccccc2n1`, which max activity is on record?
**A.** 11.9% [at 0.35 µM]

**Q.** For `Cc1nc(OCC(=O)Nc2ccc3c(c2)OCO3)c2ccccc2n1`, which max activity is on record?
**A.** 12.1% [at 5 µM]

**Q.** With `O=C(Cc1ccc(F)cc1)N1CCC2(CC1)Nc1cc(F)ccc1-n1cccc12` as the compound, how does the max activity read?
**A.** 16% [at 0.16 µM]

**Q.** With `O=C(NCc1ccccc1)Nc1ccc(-c2nc(-c3ccccc3)co2)cc1` as the compound, how does the max activity read?
**A.** 42.6%

**Q.** For `CC(C)c1cc(C2CCCN2C(=O)Cn2nc(C(F)(F)F)c3c2CCCC3)no1` (centres undefined), which max activity is on record?
**A.** 6.95% [at 0.16 µM]

**Q.** With `Cc1cc(C2CCCN2C(=O)Cn2nc(C(F)(F)F)c3c2CCCC3)on1` (centres undefined) as the compound, how does the max activity read?
**A.** -9.58% [at 0.16 µM]

**Q.** With `CCCc1cc(C2CCCN2C(=O)Cn2nc(C(F)(F)F)cc2C)no1` (centres undefined) as the compound, how does the max activity read?
**A.** 9.64% [at 1.35 µM]

**Q.** Which max activity does the source give for `CCc1cc(C2CCCN2C(=O)Cn2nc(C(F)(F)F)c3c2CCCC3)on1` (centres undefined) here?
**A.** 14.3% [at 0.16 µM]

**Q.** With `CC(C)c1cc(C2CCCN2C(=O)Cn2nc(C(F)(F)F)c3c2CCCC3)on1` (centres undefined) as the compound, how does the max activity read?
**A.** 9.58% [at 2.6 µM]

**Q.** For `Cc1cc(C2CCCN2C(=O)Cn2nc(C(F)(F)F)cc2C)no1` (centres undefined), which max activity is on record?
**A.** 11.8% [at 2.6 µM]

**Q.** For `COCCCNC(=O)Cn1c(=O)c(S(=O)(=O)c2ccccc2)cc2ccccc21`, which max activity is on record?
**A.** -8.44% [at 0.35 µM]

**Q.** Which max activity does the source give for `Cc1ccc(-c2nc3c(s2)CN(S(=O)(=O)c2ccc(Cl)cc2)CC3)cc1` here?
**A.** 6.55% [at 10 µM]

**Q.** For `COc1cccc(CC(=O)N2CCC3(CC2)Nc2cc(OC)ccc2-n2cccc23)c1`, which max activity is on record?
**A.** 12.8% [at 0.35 µM]

**Q.** For `COc1ccc(CCNc2nc(SCc3cc(=O)n4cc(Cl)ccc4n3)nc3ccccc23)cc1OC`, which max activity is on record?
**A.** 12.8%

**Q.** Which max activity does the source give for `CN1C[C@H]2CN(Cc3ccc4c(c3)OCO4)CCC[C@@]2(C(=O)O)C1` here?
**A.** 12.4%

**Q.** Which max activity does the source give for `Cc1ccc(Cn2c(CN3CCC(C(=O)NCc4cccnc4)CC3)cc3ccccc32)cc1` here?
**A.** 16.6% [at 2.6 µM]

**Q.** Which max activity does the source give for `COc1cccc(C(=O)N2CCC3(CC2)Nc2ccc(Cl)cc2-n2cccc23)c1` here?
**A.** 7.04% [at 10 µM]

**Q.** For `Cc1cccc(OCC(=O)N2CCC(C(=O)NCCc3csc(-c4ccccc4)n3)CC2)c1`, which max activity is on record?
**A.** 9.91%
